Bioassay records: PubChem BioAssay, National Center for Advancing Translational Sciences (NCATS)
An excerpt weighted towards active compounds, which were near 3.1% of everything screened.
PI4K2A inh – qHTS for small molecular inhibitors of PI4K2A; Phosphatidylinositol 4-kinase type 2-alpha (Homo sapiens), Q9BTU6; purified PI4K2A, ADP-Glo luminescence, 1 h; active compounds read low; activity change, negative = inhibition, % at 76.9 µM; 0.13% of 420,000 active; AID 1346378, 2018; in the data active means activity change below about -50%; inconclusive means mostly about -30% to -49%
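ADP-Glo luminescence measured ADP generated by PI4K2A enzyme (4 ug/mL before mixing) with 1.2 mM PI substrate (pre-mix) and 300 microM ATP (pre-mix). Tris pH7.5 buffer with MgCl2, Triton X-100; 1 h reaction at ambient temperature.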
PLK1 PBD inh – qHTS for Inhibitors of PLK1-PDB (polo-like kinase 1 - polo-box domain): Primary Screen; Serine/threonine-protein kinase PLK1 (Homo sapiens), P53350; Plk1 PBD binding of FITC phosphopeptide, fluorescence polarization; Potency, µM, most hits filed as inhibitors; 2.8% of 360,000 active; AID 720504, 2013; further: series mostly up to about 57 µM; nearly all actives have a fitted effect of over 65% in size
KAT2A inh – qHTS Assay for Inhibitors of GCN5L2; 0.21% of 390,000 active; GCN5L2 HAT assay, ThioGlo1 CoA-SH fluorescence; Potency, µM (highest dose often 58.9 µM), usual class: inhibitors
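Enzyme at 20nM final was mixed with library compounds for 15 min at room temperature. Peptide H3(1-25) at 75uM, acetyl-CoA at 70uM and ThioGlo1 at 50uM were then added. Plates were read immediately and after 20 min (Ex340nm/Em540nm).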
VDR inh – Inhibitors of the vitamin D receptor (VDR): qHTS | 0.93% of 400,000 active | Vitamin D3 receptor (Homo sapiens), P11473 | VDR-SRC2-3 peptide fluorescence polarization, 2 h | Potency, µM, usual class: inhibitors
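Compounds are added to VDR with labelled SRC2-3 coactivator peptide and held 2 h at room temperature. Inhibition of the VDR–peptide interaction is then read as a change in fluorescence polarization.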
GLS inhibitor – qHTS for Inhibitors of Glutaminase (GLS); 0.21% of 410,000 active; GLS enzymatic activity, qHTS titration; Glutaminase kidney isoform, mitochondrial (Homo sapiens), O94925; Potency, µM (titrated, usually from 45.5 µM), hits mostly inhibitors
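Enzyme dispensed in phosphate buffer (45 mM, pH 8.2, 0.02% Tween-20), compounds pinned in, then 1 mM L-glutamine solution and the glutamate oxidase–HRP–Amplex Red mix added; fluorescence read immediately and again after 30 min at room temperature.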
Of the large screens only hits and unclear results are named; the others gave an inactive call. Unless noted, the call rests on the fitted dose curve; in most records, active means well fitted curve in the direction sought with a large enough effect; inconclusive means small, poorly fitted or top-dose-only effect, or another doubt; inactive means no such curve, though single readings can be large; an effect the other way counts as inactive or inconclusive.

Clc1ccc(Cc2nn3c(Cn4nnc5ccccc54)nnc3s2)cc1	PLK1 PBD inh 27µM
Cc1csc(NC(=O)c2cn3ccccc3n2)n1	PI4K2A inh -55.5
O=C(CSc1nc2scc(-c3ccco3)c2c(=O)n1-c1ccccc1)N1CCOCC1	none
CC1Cc2cc(S(=O)(=O)CCC(=O)NCc3ccccc3Cl)ccc2N1C(=O)C1CC1 (stereo unspecified)	none (no result: PLK1 PBD inh)
Cc1ccc(CN2C(=O)C(=O)c3cc(C)ccc32)cc1	VDR inh inconclusive
COc1ccccc1Cn1c(=S)[nH]c2cc(C(=O)NCC(OC)OC)ccc2c1=O	GLS inhibitor 10µM
Cc1ccc(Cl)cc1N1CCN(C(=O)C2CCN(S(=O)(=O)c3c(C)nn(C)c3C)CC2)CC1	none
O=C(O)CCN1C(=O)/C(=C2\C(=O)N(Cc3ccccc3Cl)c3ccccc32)SC1=S	none (no result: PI4K2A inh, PLK1 PBD inh, VDR inh, GLS inhibitor)
Cc1ccc(-c2nc3ccccc3c(=O)n2NC(=S)N(C)C)cc1	PLK1 PBD inh 27µM
O=C(NCc1ccccc1Cl)C1CCCN(c2nc3ccccc3o2)C1 (stereo unspecified)	none (no result: PLK1 PBD inh, KAT2A inh, VDR inh, GLS inhibitor)
N=c1oc2ccc3ccccc3c2cc1C(N)=S	PLK1 PBD inh 24µM
CCCC(C)NC(=O)COC(=O)c1cccc(NS(C)(=O)=O)c1 (stereo unspecified)	PLK1 PBD inh 30µM
Cc1cc(C(=O)O)c(C)n1-c1ccccc1	KAT2A inh inconclusive
COc1ccc(/C=C(\C#N)C(=O)OCC(=O)NCc2ccccc2)cc1	none
O=C(O)c1cc(-c2ccc(/C=C3/SC(=S)N(Cc4ccccc4)C3=O)o2)ccc1Cl	none
COc1cc(C=C2C(=O)c3ccccc3C2=O)cc(OC)c1	PLK1 PBD inh 1.06µM, VDR inh inconclusive
CC(C)NC(=O)c1ccc(C=O)cc1	none (no result: PLK1 PBD inh, KAT2A inh, VDR inh, GLS inhibitor)
CC(=O)NC1C(OCc2ccccc2)OC2COC(c3ccccc3)OC2C1OCC(=O)O (stereo unspecified)	PLK1 PBD inh 21µM
COc1ccc(CCNc2nc(C)c(C(C)=O)s2)cc1OC	PLK1 PBD inh 4.7µM, KAT2A inh inconclusive, VDR inh 40µM
S=C(NCCc1ccccc1)NC1CCC(NC(=S)NCCc2ccccc2)CC1 (stereo unspecified)	none
CCN(CC)c1ccc(/C=C(\C#N)C(=O)c2ccc(Br)cc2)cc1	none
Nc1c(C(=O)NCC2CCCO2)sc2nc3c(c(-c4ccco4)c12)CC/C3=C\c1ccco1 (stereo unspecified)	PI4K2A inh -76, PLK1 PBD inh inconclusive, KAT2A inh inconclusive, VDR inh inconclusive, GLS inhibitor inconclusive
CC1CCC(C(C)C)C2=C1C(C#N)(C#N)C(C#N)(C#N)C(c1ccccc1)N2 (stereo unspecified)	PLK1 PBD inh inconclusive, VDR inh 89µM
CCOc1ccc(-c2nc(Cn3ccn4nc(-c5ccc(OCC)c(Cl)c5)cc4c3=O)c(C)o2)cc1	none (no result: PLK1 PBD inh)
CN(C)c1ccc(/C=N/n2cnn(Cc3ccccc3Cl)c2=S)cc1	PLK1 PBD inh inconclusive
N#C/C(=C\c1cccc(Oc2ccccc2)c1)C(=O)N1CCOCC1	PLK1 PBD inh inconclusive, VDR inh 45µM
Cc1ccc(-c2nc3ccccc3c(=O)n2NC(=O)c2cccs2)cc1	KAT2A inh inconclusive
COC(=O)c1cc(-c2cccc3c2sc2ccccc23)c(=O)n2c1CCC2	none (no result: PLK1 PBD inh, KAT2A inh, VDR inh, GLS inhibitor)
O=C1CSc2cc(Cl)ccc2N1	PLK1 PBD inh 10.6µM, VDR inh inconclusive (no result: KAT2A inh)
COc1cccc(-c2nnc3sc(-c4ccccn4)nn23)c1	PLK1 PBD inh 27µM
CCN(CC)c1ccc(C(=O)N2CCc3c([nH]c4ccccc34)C2c2ccc(F)cc2)cc1 (stereo unspecified)	none (no result: PLK1 PBD inh)
